Data published in the supplement of paper PMC11732987, “Enantioselective OTUD7B fragment discovery through chemoproteomics screening and high-throughput optimisation” (Communications Chemistry, 2025).

Legend:
Test in all cases: log2 ratio of Biotin-Ahx-Ub-VS probe labelling (fragment/DMSO); higher = less target engagement (more negative = stronger competition), active = hit call of the paper (q ≤ 0.05, log2 ratio ≤ -1)
Settings in all cases: compound concentration: 200 uM; treatment time: 3 h
USP19 = target: T1, USP19 (UniProt O94966)
T1 sequence (whole entry): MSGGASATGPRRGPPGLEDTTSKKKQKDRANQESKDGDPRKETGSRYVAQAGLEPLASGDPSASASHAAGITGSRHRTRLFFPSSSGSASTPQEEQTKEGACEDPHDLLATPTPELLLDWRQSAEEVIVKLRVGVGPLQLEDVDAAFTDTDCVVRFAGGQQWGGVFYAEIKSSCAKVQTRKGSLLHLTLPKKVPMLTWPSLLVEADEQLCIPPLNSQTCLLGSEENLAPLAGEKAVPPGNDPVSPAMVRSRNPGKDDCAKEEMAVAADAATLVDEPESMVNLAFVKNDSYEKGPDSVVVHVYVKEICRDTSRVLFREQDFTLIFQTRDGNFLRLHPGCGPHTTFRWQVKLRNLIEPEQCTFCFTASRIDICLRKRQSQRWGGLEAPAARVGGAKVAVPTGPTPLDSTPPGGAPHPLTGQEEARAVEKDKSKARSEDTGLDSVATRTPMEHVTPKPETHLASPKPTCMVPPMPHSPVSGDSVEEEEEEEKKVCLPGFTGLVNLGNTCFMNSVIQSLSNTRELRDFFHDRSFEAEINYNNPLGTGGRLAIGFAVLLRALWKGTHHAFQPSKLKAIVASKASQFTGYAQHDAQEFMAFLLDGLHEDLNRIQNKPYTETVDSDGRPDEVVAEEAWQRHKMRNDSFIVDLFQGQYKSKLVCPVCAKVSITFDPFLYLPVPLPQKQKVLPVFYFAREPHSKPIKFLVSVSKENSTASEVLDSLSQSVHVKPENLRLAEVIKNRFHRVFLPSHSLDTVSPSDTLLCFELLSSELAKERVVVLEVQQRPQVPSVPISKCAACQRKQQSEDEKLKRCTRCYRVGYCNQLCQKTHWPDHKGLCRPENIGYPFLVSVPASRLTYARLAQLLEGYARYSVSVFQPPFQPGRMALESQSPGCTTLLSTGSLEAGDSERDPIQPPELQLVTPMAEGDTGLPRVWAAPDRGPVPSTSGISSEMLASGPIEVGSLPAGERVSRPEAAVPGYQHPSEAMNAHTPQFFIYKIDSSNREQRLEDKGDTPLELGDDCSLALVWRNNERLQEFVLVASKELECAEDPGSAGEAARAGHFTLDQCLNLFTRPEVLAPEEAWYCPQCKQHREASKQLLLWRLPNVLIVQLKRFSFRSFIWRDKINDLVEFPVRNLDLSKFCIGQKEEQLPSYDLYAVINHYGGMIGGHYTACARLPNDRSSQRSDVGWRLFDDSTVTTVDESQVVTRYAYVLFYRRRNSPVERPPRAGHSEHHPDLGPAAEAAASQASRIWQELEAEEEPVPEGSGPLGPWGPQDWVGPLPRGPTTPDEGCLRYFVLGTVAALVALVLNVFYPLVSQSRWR
How it was run: (§1)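 HEK293T lysate (495 µg per sample, in Tris/CHAPS/IGEPAL buffer with protease inhibitors) was treated in triplicate with fragment at 200 µM or with DMSO for 3 h. It was then treated with Biotin-Ahx-Ub-VS (0.5 µM final) for 1 h. Labelled DUBs were NeutrAvidin-enriched, digested with LysC and trypsin, and run by diaPASEF LC-MS/MS. Spectronaut label-free quantities were global-median-normalised. Values are average log2 ratios fragment/DMSO by unpaired t-test, using proteins with ≥2 unique peptides.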

USP22 = target: T2, USP22 (UniProt Q9UPT9)
T2 sequence (whole entry): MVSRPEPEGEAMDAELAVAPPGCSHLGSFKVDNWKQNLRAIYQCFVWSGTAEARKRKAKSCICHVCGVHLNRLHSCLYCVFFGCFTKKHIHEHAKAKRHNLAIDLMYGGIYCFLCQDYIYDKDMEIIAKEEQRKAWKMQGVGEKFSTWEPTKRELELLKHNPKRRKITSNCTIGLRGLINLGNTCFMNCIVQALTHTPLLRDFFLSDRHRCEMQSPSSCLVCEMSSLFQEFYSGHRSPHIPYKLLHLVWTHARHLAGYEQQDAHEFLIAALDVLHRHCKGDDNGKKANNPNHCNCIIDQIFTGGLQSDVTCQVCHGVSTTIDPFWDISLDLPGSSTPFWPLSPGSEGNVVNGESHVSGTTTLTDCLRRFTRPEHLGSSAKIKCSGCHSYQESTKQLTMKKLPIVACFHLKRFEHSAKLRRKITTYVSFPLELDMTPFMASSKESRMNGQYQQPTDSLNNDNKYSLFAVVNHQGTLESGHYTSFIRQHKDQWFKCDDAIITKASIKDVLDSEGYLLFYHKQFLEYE
How it was run: as §1

USP24 = USP24 (UniProt Q9UPU5)
Sequence of USP24 (Q9UPU5 whole entry): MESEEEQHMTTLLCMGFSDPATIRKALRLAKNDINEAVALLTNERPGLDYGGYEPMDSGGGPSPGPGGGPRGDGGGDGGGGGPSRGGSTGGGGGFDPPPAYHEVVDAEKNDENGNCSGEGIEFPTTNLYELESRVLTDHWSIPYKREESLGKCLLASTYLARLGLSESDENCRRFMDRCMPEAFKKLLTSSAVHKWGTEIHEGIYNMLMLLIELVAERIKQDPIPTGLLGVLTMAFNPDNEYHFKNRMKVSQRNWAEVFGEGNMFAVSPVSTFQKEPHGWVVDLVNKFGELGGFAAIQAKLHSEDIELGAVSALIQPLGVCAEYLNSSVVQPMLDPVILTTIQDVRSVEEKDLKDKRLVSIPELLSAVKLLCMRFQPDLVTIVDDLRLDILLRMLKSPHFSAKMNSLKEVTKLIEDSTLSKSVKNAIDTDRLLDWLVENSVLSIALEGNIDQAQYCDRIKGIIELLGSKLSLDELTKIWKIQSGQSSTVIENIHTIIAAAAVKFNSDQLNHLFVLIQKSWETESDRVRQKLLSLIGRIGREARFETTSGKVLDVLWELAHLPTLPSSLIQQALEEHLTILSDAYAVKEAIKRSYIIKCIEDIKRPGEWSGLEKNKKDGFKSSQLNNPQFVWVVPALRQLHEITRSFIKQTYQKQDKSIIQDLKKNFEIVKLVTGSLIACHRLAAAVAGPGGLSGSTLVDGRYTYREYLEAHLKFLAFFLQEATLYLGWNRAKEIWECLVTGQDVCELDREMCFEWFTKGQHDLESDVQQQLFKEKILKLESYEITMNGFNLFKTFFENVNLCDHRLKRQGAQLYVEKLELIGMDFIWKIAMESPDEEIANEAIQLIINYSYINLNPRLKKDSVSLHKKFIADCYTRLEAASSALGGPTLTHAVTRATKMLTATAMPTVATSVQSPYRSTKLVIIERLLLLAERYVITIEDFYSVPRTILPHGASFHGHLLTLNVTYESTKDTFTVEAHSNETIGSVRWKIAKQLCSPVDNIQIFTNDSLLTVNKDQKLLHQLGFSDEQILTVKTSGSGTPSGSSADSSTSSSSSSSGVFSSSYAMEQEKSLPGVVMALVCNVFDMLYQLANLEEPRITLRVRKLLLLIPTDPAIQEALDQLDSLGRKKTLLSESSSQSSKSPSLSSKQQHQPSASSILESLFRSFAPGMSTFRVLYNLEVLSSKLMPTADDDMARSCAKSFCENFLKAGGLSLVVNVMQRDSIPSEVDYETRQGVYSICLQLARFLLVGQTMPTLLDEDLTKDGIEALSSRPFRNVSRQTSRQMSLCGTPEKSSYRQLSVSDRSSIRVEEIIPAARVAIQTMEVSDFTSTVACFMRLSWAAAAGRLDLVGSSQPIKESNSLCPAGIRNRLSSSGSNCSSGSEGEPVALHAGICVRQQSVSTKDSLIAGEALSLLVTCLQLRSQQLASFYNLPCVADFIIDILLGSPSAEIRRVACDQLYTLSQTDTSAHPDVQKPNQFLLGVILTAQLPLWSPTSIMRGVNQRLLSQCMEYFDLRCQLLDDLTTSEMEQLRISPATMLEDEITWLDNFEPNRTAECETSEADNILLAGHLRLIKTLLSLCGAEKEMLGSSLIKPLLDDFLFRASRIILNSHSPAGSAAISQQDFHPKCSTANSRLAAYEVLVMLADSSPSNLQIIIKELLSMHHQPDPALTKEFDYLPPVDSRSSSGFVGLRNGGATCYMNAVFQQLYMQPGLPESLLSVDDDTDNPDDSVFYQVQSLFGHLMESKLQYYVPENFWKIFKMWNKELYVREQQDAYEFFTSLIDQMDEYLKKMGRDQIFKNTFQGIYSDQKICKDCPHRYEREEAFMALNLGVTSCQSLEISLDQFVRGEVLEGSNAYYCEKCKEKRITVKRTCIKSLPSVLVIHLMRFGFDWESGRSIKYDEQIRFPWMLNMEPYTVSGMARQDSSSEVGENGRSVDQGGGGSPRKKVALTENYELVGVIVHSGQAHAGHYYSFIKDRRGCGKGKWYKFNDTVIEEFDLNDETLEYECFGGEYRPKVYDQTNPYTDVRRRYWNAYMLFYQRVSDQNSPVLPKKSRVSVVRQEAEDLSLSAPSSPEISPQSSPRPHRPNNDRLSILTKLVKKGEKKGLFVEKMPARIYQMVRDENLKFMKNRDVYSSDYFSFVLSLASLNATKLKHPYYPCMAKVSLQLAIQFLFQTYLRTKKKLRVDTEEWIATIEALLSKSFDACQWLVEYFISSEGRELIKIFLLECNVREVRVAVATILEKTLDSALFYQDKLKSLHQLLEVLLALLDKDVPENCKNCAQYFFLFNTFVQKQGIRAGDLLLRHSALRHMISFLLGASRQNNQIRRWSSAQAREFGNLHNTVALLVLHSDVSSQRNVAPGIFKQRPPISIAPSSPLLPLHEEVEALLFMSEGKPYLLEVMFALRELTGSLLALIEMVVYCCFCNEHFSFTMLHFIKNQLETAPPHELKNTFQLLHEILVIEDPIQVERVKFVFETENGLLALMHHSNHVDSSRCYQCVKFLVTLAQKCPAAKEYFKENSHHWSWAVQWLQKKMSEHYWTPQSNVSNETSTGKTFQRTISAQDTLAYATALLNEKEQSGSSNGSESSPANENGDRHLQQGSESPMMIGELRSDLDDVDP
How it was run: as §1

USP25 = target: T3, USP25 (UniProt Q9UHP3)
T3 sequence (whole entry): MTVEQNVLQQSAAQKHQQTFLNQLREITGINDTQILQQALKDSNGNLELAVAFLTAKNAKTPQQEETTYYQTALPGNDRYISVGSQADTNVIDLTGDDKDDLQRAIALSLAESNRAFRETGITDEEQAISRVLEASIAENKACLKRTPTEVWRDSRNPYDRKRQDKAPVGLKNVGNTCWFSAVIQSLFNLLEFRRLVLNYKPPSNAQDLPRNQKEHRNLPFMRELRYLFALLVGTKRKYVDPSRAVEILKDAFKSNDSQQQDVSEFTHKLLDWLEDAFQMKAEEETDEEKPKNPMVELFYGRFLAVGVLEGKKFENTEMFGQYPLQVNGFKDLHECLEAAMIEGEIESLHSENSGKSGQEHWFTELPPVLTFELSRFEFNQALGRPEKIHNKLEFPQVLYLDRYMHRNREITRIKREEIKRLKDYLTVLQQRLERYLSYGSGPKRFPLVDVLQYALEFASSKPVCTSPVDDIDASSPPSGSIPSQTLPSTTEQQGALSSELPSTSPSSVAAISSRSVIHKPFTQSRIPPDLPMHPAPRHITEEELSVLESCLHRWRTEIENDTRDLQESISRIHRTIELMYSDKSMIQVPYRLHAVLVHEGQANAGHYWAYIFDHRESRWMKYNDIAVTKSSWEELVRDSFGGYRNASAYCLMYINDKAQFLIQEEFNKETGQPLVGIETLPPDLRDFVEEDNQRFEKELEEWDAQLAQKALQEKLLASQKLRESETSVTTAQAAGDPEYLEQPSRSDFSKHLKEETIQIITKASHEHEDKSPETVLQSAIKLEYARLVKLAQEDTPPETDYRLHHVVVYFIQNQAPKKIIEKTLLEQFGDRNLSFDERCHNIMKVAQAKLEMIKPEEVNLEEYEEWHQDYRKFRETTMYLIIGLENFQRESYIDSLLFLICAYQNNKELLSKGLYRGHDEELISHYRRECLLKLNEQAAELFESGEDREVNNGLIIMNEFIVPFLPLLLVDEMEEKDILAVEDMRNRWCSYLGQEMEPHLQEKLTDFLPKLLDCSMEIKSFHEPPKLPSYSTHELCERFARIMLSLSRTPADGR
How it was run: as §1

USP28 = target: T4, USP28 (UniProt Q96RU2)
T4 sequence (whole entry): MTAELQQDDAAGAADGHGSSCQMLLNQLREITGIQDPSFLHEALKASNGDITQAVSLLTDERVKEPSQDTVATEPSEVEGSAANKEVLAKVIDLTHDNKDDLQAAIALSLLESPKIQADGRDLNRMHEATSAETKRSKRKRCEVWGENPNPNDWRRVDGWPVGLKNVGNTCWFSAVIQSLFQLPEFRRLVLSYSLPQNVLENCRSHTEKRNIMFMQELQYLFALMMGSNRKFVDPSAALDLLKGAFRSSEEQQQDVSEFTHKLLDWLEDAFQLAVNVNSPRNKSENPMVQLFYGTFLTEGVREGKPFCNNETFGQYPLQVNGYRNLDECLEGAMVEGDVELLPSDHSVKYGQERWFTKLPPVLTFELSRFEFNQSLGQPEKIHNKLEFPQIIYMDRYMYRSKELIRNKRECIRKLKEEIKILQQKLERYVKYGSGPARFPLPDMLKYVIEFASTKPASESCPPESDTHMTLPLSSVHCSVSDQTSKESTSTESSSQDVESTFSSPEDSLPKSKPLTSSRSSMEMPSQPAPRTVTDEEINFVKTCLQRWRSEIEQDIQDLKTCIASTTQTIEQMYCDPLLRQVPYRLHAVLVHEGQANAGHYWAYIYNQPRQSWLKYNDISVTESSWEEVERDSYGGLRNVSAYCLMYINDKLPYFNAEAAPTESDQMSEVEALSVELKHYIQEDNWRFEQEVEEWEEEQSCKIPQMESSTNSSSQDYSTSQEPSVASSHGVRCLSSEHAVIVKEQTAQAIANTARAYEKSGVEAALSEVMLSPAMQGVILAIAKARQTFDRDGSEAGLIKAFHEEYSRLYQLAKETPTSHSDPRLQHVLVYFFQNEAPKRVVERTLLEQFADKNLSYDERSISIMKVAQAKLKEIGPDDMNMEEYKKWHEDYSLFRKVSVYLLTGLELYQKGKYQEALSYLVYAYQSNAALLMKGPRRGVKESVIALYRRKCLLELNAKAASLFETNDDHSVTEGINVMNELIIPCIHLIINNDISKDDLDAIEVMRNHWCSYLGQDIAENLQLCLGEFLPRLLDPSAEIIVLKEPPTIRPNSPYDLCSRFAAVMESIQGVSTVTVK
How it was run: as §1

Measured: log2 ratio of Biotin-Ahx-Ub-VS probe labelling

CC(NC(=O)CCl)c1cnn(C2CC2)c1 (stereo not given)
inactive: USP19 -0.305 | USP22 -0.22 | USP24 -0.409 | USP25 -0.784 | USP28 -0.621
